This passage reports outcome and AC50 results from PubChem BioAssay AID2283176 (EPA ToxCast).

Inconclusive results are not listed. Activity calls are given as the source filed them. The calls were made as follows: active = hit-call score of the fitted dose curve at least 0.9, where 1 is the maximum; inconclusive = response in the unintended direction; inactive = score below 0.9.

Chain of human MAP Kinase-Activated Protein Kinase 5 (MAPKAPK5), MAPKAPK5 (gene 8550) (Q8IW41 whole entry, looked up): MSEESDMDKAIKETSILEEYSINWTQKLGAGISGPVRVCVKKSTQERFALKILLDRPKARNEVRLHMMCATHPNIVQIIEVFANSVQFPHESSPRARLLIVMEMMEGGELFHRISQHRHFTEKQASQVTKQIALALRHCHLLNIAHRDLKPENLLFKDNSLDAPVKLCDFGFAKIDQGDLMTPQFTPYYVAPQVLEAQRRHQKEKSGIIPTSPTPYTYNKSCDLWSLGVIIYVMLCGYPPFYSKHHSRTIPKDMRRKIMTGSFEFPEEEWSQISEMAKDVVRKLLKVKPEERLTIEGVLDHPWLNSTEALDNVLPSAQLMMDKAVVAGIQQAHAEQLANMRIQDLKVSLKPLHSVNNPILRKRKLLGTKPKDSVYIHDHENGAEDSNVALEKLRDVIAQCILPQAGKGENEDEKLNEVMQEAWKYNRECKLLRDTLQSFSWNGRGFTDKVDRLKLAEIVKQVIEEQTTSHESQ

This test addresses human MAP Kinase-Activated Protein Kinase 5 (MAPKAPK5), MAPKAPK5 (gene 8550) (UniProt Q8IW41). Briefly: NVS_ENZ_hMAPKAPK5: NovaScreen (NVS) Enzymatic Assay for human MAP Kinase-Activated Protein Kinase 5 (MAPKAPK5). The procedure:
NVS_ENZ_hMAPKAPK5 is a biochemical, single-readout assay that uses extracted gene-proteins in a cell-free assay. Measurements were taken 1 hour after chemical dosing in a 384-well plate.NVS_ENZ_hMAPKAPK5 is one of one assay component(s) measured or calculated from the NVS_ENZ_hMAPKAPK5 assay. It is designed to make measurements of enzyme activity, a form of enzyme reporter, as detected with fluorescence intensity signals by Fluorescence and electrophoretic mobility shift technology.Data from the assay component NVS_ENZ_hMAPKAPK5 was analyzed into 1 assay endpoint. This assay endpoint, NVS_ENZ_hMAPKAPK5, was analyzed in the positive analysis fitting direction relative to DMSO as the negative control and baseline of activity. Using a type of enzyme reporter, loss-of-signal activity can be used to understand changes in the enzymatic activity as they relate to the gene MAPKAPK5. Furthermore, this assay endpoint can be referred to as a primary readout, because this assay […]. To generalize the intended target to other relatable targets, this assay endpoint is annotated to the kinase intended target family, where the subfamily is serine/threonine kinase.
Binding assays used specific radioligands (tritiated, iodinated) with non-radioactive competitive displacement ligands in agonist or antagonist protocols (as indicated) and various reference compounds and inhibitors to titrate specific binding to receptors and transporters. Most enzyme assays (CYPs, kinases, phosphatases, proteases, HDACs) used recombinant protein and specific substrates (fluorescence mostly, some colorimetric and radioactive) and inhibitors, followed by a biochemical separation of substrate and product. All assays for the biochemical HTS were initially run in duplicate at a single concentration (10 uM for CYP450 assays and 25 uM for all others). Assay-chemical combinations meeting a pre-defined threshold (e.g., 30% inhibition and other criteria defined below) were then run in singleton concentration-response format with maximum concentration of 20 uM for CYPs and 50 uM for all others. Each assay was run with positive and negative controls, and concurrent controls on every plate. The follow-up (secondary) screen tested active chemical-pairs in concentration series, as well as a few additional assays not tested in the primary screen, some selected negative inactives, and several cases re-run in the concentration series for confirmatory purposes.
Regarding `N#Cc1c(Cl)c(Cl)c(Cl)c(C#N)c1Cl`, the call was inactive.
For the compound `CCCC(=NOCC)C1=C(O)CC(CC(C)SCC)CC1=O` (stereo not drawn), the result was inactive.
As for `O=S(=O)(O)C(F)(F)C(F)(F)C(F)(F)C(F)(F)C(F)(F)C(F)(F)C(F)(F)C(F)(F)F`, the AC50 was 44.1 µM (active).
As for `O=C(O)C(F)(F)C(F)(F)C(F)(F)C(F)(F)C(F)(F)C(F)(F)C(F)(F)F`, the result was inactive.
For `C=C(C)CN(CC)c1c([N+](=O)[O-])cc(C(F)(F)F)cc1[N+](=O)[O-]`, the compound was called inactive.
In the case of `S=C1NCCN1`, the compound was called inactive.
For `CNC(=S)S`, the compound was called inactive.
As for `CN(C)[C@@H]1C(=O)C(C(N)=O)=C(O)[C@@]2(O)C(=O)C3=C(O)c4c(O)cccc4[C@@](C)(O)[C@H]3[C@H](O)[C@@H]12`, the concentration at half-maximal activity (AC50) is 24.2 µM (active).

The term AC50 denotes the midpoint of the concentration-response curve, whichever way the signal moves.
